Our source for the inhibition values is PubChem BioAssay AID777 (Sanford-Burnham Center for Chemical Genomics, 2007).

Molecules are shown by their SMILES. The campaign covered roughly 96,000 compounds. About 19,000 (20%) were called active. Only a sample is shown. Values without a mark were called inactive.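 The calls were made as follows: active = blocking of liver enzyme CYP2C9 beyond about 50% at 5 µM (limit read from the data); inactive = the rest.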

Cytochrome P450 2C9 (Homo sapiens), sequence (P11712 whole entry, looked up): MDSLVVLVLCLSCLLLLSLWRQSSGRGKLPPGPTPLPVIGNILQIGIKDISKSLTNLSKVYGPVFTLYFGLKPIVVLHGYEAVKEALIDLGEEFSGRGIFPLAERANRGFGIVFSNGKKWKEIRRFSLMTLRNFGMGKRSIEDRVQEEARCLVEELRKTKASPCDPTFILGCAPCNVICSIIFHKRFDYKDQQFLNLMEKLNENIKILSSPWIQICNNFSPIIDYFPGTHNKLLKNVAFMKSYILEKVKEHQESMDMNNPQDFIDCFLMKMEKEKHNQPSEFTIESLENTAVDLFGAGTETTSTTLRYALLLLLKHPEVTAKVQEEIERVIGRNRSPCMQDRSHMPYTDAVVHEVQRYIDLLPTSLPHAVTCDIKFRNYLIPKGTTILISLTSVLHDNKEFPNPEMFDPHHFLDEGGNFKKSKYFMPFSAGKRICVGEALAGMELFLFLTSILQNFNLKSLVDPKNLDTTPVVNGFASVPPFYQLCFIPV

The assay concerns the target Cytochrome P450 2C9 (Homo sapiens) (UniProt P11712). Description: blockers of cytochrome P450 2C9 activity – biochemical, luminescence, ADME assay, primary screen (AID 777). The following applies: CYP2C9 Supersomes, luciferin-H conversion, at 5 µM, stronger effect = higher value.
In general, inhibition refers to the change of the read-out against control, counted positive when it falls. Turning to `Cn1c(SCC(=O)OC2CCCCC2)nnc1-c1ccc(S(=O)(=O)N2CCCC2)cc1`, the inhibition is 7.9%.

In the case of `O=C1C2C3C=CC(C4CC34)C2C(=O)N1/N=C/c1ccc(-c2ccccc2[N+](=O)[O-])o1` (stereo not given), the inhibition was 36.8%.

Take `CCC(c1nnnn1Cc1ccccc1)N(Cc1cc2cc(OC)ccc2[nH]c1=O)CC1CCCO1` (stereo not given): the inhibition was 66.2% (active).

As to `O=S(=O)(NC1CCCCC1)c1ccc(F)c2ccccc12`, the inhibition was 53.4% (active).

Take `Cc1ccc(-c2nnc(SC(C)C#N)n2N)cc1` (stereo not given): the inhibition is 1.1%.

`COc1cccc(N(CC(=O)NC2CCCC2)C(=O)Cn2nnc(-c3ccc(C)cc3)n2)c1`: the inhibition is 59.1% (active).

In the case of `CCn1c(CSc2nncn2-c2ccc(OC)cc2)nc2cc(S(=O)(=O)N(C)C)ccc21`, the inhibition was 50.1% (active).

`COc1ccc(-c2cc(C(F)(F)F)n3nc(C(=O)N4CCOCC4)c(Cl)c3n2)cc1`: the inhibition was 0.7%.

On to `CC1Cc2ccccc2N1C(=O)c1cc2sccc2n1Cc1ccccc1` (stereo not given), for which the inhibition was 61.6% (active).

`Cc1cc(Cl)c(S(=O)(=O)NCC2CCCO2)cc1OCC(N)=O` (stereo not given): the inhibition is -10.7%.

As to `O=C(CN1C(=O)C2C3C=CC(C3)C2C1=O)NCCc1ccccc1Cl` (stereo not given), the inhibition was 17.1%.

Turning to `Cc1[nH]n(-c2cccc(Cl)c2)c(=O)c1-c1ccc(Cl)cc1`, the inhibition is -1%.

Take `Cc1cc(NC(=O)c2cc(-c3cccs3)on2)nn1Cc1ccc(Cl)cc1`: the inhibition was -17.2%.

As for `CC(C)NC(=O)C(=O)N/N=C/c1ccco1`, the inhibition was -20.6%.

Turning to `C/C(CC(O)(/C=N/O)c1ccccc1)=N\O` (stereo not given), the inhibition is -33%.

As to `COc1ccc(NC(=O)/C(Cl)=C(/Cl)S(=O)Cc2ccc(C)cc2)cn1` (stereo not given), the inhibition is 52.9% (active).

Turning to `O=C1OC(NC(=O)c2ccccc2)C(N2CCOCC2)=C1Cl` (stereo not given), the inhibition is -6.9%.

On to `O=C(CNS(=O)(=O)c1ccc(Br)s1)N1CCN(C(=O)c2ccco2)CC1`, for which the inhibition is 31.1%.

For the compound `CC(C)(C)OC(=O)c1c(N)n(CCCN2CCCC2=O)c2nc3ccccc3nc12`, the inhibition is -1.7%.

For the compound `COc1ccc(-c2nc(CS(=O)CC(=O)NCc3cccnc3)c(C)o2)cc1OC` (stereo not given), the inhibition is 47.2%.

Take `COc1ccc(C(=O)Nc2nc(-c3ccc(OC)cc3)c(-c3ccc([N+](=O)[O-])cc3)s2)cc1`: the inhibition is 19.7%.

On to `c1ccc2c(c1)C(=NC1CCCCC1)NC2=NC1CCCCC1`, for which the inhibition is 9.4%.

On to `O=S(=O)(c1cccc(S(=O)(=O)N2CCC(n3nnc4ccccc43)CC2)c1)N1CCCCC1`, for which the inhibition was 88.3% (active).

For the compound `N=c1n(Cc2ccc(Cl)cc2)c2ccccc2n1CC(O)c1ccco1` (stereo not given), the inhibition was 23.2%.

On to `CN(C)CCCn1c(N)c(C#N)c2nc(C#N)c(C#N)nc21`, for which the inhibition was -11.9%.

For the compound `CCOC(=O)c1c(-n2cnnn2)sc(C)c1C`, the inhibition is 10.3%.

Turning to `CCC(CC)C(=O)Nc1cccc(C(=O)N2CCCC2)c1`, the inhibition is 12.7%.

For `Cc1ccnc(-n2sc3ccccc3c2=O)n1`, the inhibition is 30.1%.

Regarding `COc1ccc(NC(=O)c2cccc(NC(=O)c3ccco3)c2)c(OC)c1`, the inhibition was -50.5%.

In the case of `CCCOC(=O)c1[nH]c2c(c1C)C(=O)CC(c1cc(OC)c(OC)c(OC)c1)C2` (stereo not given), the inhibition was 66.2% (active).

In the case of `COc1ccc(Cl)cc1C(=O)NCc1cn(C)nc1C`, the inhibition was 1.3%.

For `CC(C)(C)C(=O)c1cnc(Nc2ccccc2)s1`, the inhibition was 33.1%.

For `CCC(O)CNc1nc(-n2nc(C)cc2C)nc2sc3c(c12)CC(C)(C)OC3` (stereo not given), the inhibition was 19.9%.

Take `COc1cc(/C=N\NC(=O)C2C(=O)NCC2c2ccccc2)cc(OC)c1O` (stereo not given): the inhibition was -9.3%.

For the compound `Cc1cc(C)c(NC(=O)CS(=O)CC(=O)Nc2cccnc2)c(C)c1` (stereo not given), the inhibition is 22.7%.

Turning to `c1ccc2[nH]c(-c3nc4ccccc4[nH]3)nc2c1`, the inhibition is 16.1%.

Consider `CS(=O)(=O)N(Cc1ccc(Cl)cc1)c1ccc(C(=O)NCCSCc2ccco2)cc1`, for which the inhibition was 74.1% (active).

As to `CCC(c1nnnn1Cc1ccco1)N(CCc1ccccc1)Cc1cc2ccc(OC)cc2[nH]c1=O` (stereo not given), the inhibition was 91.9% (active).

Take `CCOC(=O)c1ccc(NC(=O)CS(=O)(=O)c2cn(CC)c3ccccc23)cc1`: the inhibition is 20.9%.

For `COc1ccc(CCNS(=O)(=O)c2ccc(Cl)s2)cc1OC`, the inhibition is 87.3% (active).

As for `O=P(c1cccs1)(c1cccs1)c1cccs1`, the inhibition was 12.7%.

As for `CC(C)(C)c1ccc(C(=O)NNC(=O)Cc2ccccc2)cc1`, the inhibition is 6.1%.

For the compound `CSc1nc2ccc(S(=O)(=O)N3CCc4ccccc43)cc2s1`, the inhibition is 15.3%.

Turning to `Cc1ccc(S(=O)(=O)NCC(C)NS(C)(=O)=O)cc1` (stereo not given), the inhibition was 60.2% (active).

`O=C(CN1CCOCC1)Nc1c2c(nc3c1CCC3)CCC2`: the inhibition is -11.6%.

In the case of `CSc1cccc(NC(=O)CSc2ccccc2)c1`, the inhibition is 73.2% (active).

Regarding `CCCC(=O)Nc1ccc2c(c1)nc1n2CCSC1`, the inhibition is 3.2%.

`Nc1nc(SCc2ccccc2Cl)n[nH]1`: the inhibition is -6.7%.

In the case of `Cc1ccccc1NC(=O)c1cnn(-c2ccccc2)c1NC(=O)c1ccco1`, the inhibition was 1.2%.

As for `CCCCN(C)Cc1c(C)[nH]c2ccc(Cl)cc2c1=O`, the inhibition is -10.7%.

Regarding `COc1ccc(S(=O)(=O)N2CCN(C(=O)c3cccs3)CC2)cc1OC`, the inhibition is -35.4%.

On to `CCOc1ccccc1C1CC(c2ccc(Cl)cc2)Nc2nc(N)nn21` (stereo not given), for which the inhibition was 51.1% (active).

`CC(C)(C)c1cc(C(=O)NCc2cccnc2)ccn1`: the inhibition is 12.2%.

Take `Cc1nc2ccc(S(=O)(=O)NC(C(=O)N3CCCCCC3)C(C)C)cc2s1` (stereo not given): the inhibition was 26.6%.

On to `Fc1ccc(Cn2nnnc2C(c2cccs2)N2CCCCCC2)cc1` (stereo not given), for which the inhibition is 83.4% (active).

Regarding `CCCCCN(C(=O)NC(=O)Nc1ccccc1OC)S(C)(=O)=O`, the inhibition is 68.3% (active).

For the compound `CN(C)c1ccnc(Oc2ccc(F)cc2)c1C#N`, the inhibition is 40.8%.

For `CCn1cc(C(=O)NCC2CCCO2)c(=O)c2cc(S(=O)(=O)N3CCCCC3)ccc21` (stereo not given), the inhibition is 44%.

`Cc1cccc(NC(=O)CSc2nc3c(c(=O)[nH]2)CCCC3)c1C`: the inhibition is 35.7%.

Take `COc1ccc(NC(=S)N2N=CCC2c2ccccc2)cc1` (stereo not given): the inhibition is 10.8%.

In the case of `O=C(c1ccc(F)cc1)c1c[nH]c(C(=O)NCc2cccnc2)c1`, the inhibition is 45.9%.

In the case of `O=C(Cc1ccc2c(c1)CCCC2)Nc1ccccc1Cl`, the inhibition was 13.7%.

With `CCOC(=O)c1nnn(-c2nonc2-n2cccc2)c1CN1CCC(C(=O)OCC)CC1`, the inhibition was 94.8% (active).

On to `CCOC(=O)c1c(C)oc2ccc(OCC(=O)N(CC)CC)cc12`, for which the inhibition was -13.4%.

In the case of `CC(Oc1ccc(Cl)cc1)C(=O)OCC(=O)Nc1ncc(Cl)cc1Cl` (stereo not given), the inhibition is -20.7%.

On to `Cc1ccc(CNC(=O)C2CCCN2C(=O)NCc2ccccc2)cc1` (stereo not given), for which the inhibition was -10%.

For `CSc1ccc(NC(=O)N2CC(C)OC(C)C2)cc1` (stereo not given), the inhibition is 2.1%.

Regarding `Cn1c2c(c(=O)n(C)c1=O)CN(Cc1ccco1)CN2`, the inhibition is -11.6%.

With `O=C(Nc1ccccc1N1CCCCC1)c1cccc(F)c1`, the inhibition was 1.2%.

For the compound `CCOC(=O)c1c(NC(=O)c2ccc(Br)o2)sc2c1CCCC2`, the inhibition was 10.2%.

In the case of `c1ccc2c(C[n+]3csc4ccccc43)cccc2c1`, the inhibition was 76.7% (active).

For `Clc1ccc(Cl)c(Oc2ccc(Oc3nc(Cl)ccc3Cl)cc2)n1`, the inhibition was -102%.

For the compound `Cc1cc2c(cc1C)NC(c1ccccn1)C1=C(CC(C)(C)CC1=O)N2` (stereo not given), the inhibition was -11.2%.

As to `C=CCNC(=O)CCCOc1cccc(C)c1`, the inhibition was -3.3%.

For the compound `COc1ccc(-n2nnnc2SCc2nc(N)nc(N3CCOCC3)n2)cc1`, the inhibition is 35.6%.

For `COc1ccc(CNC(=O)CCn2cccc2)cc1`, the inhibition was 20.4%.

With `COCc1cc(C)nc2sc(C(=O)NC3CCCCC3)c(N)c12`, the inhibition was 4.7%.

Turning to `COc1cc(OC)cc(-c2nc3nc(C)c(CCC(=O)NCc4ccco4)c(C)n3n2)c1`, the inhibition is 15.8%.

Consider `CCOc1ccc2nc(NCCNS(=O)(=O)c3ccccc3)c(C#N)cc2c1`, for which the inhibition was 22.2%.

For the compound `O=S(=O)(c1cnccc1N1CCN(/N=C/c2ccc(Br)cc2)CC1)N1CCCCC1`, the inhibition is -9.2%.

As to `O=c1c2c(nc3nc[nH]n13)CCC2`, the inhibition is -10.5%.

`CCOC(=O)C1(S(=O)(=O)c2ccccc2)CCN(Cc2ccccc2)CC1`: the inhibition was 8.3%.

With `Cc1ccc(-c2n[nH]c(=S)n2/N=C/c2cc3c(cc2[N+](=O)[O-])OCO3)cc1`, the inhibition was 18%.

Take `Cn1c(=O)[nH]c(=O)c2c1nc(N1CCCCCC1)n2CC(=O)c1ccccc1`: the inhibition is 7.5%.

For `Nc1c(-c2cccc(Cl)c2)cnn1-c1cccc([N+](=O)[O-])c1`, the inhibition was 4.4%.

Consider `COc1ccc(Oc2c(Cl)cnn(-c3ccccc3)c2=O)cc1`, for which the inhibition was 18.9%.

For `COCC(C)N=CC1=C(O)CC(C)(C)CC1=O` (stereo not given), the inhibition was -5.7%.

Turning to `COc1ccccc1NS(=O)(=O)N(C)C`, the inhibition was -23%.

As for `CCOC(=O)CNC(=O)CSc1nnc(COc2ccc(Cl)cc2)n1CC`, the inhibition is 19.6%.

With `O=C(CCN1C(=O)COc2ccccc21)NCCCN1CCN(c2ccc(F)cc2)CC1`, the inhibition is 3.9%.

Take `Cn1c(Cc2csc(N)n2)nnc1SC/C=C/c1ccccc1`: the inhibition was 27.1%.

`CC1(C)Cc2ccccc2-c2nc(CN3CCOCC3)[nH]c(=O)c21`: the inhibition is 15.5%.

Take `O=c1nc2s/c(=C\c3ccco3)c(=O)n2nc1Cc1ccccc1`: the inhibition is -5.6%.

In the case of `O=C(OCC(=O)N1CCCC1)c1ccco1`, the inhibition was 5.6%.

Consider `Cc1ccc(SCC(=O)Nc2ncc(C)s2)cc1`, for which the inhibition is 35.5%.

On to `COc1ccc(C(c2nnnn2C2CCCCC2)N2CCN(c3ccccc3F)CC2)cc1` (stereo not given), for which the inhibition is 73.7% (active).

As for `Cc1c(Br)c([N+](=O)[O-])nn1C(C)C(=O)Nc1nccs1` (stereo not given), the inhibition is 73.2% (active).

Take `CC(C)c1cc(C(N)=O)c(NC(=O)c2cccc(COc3ccc(Br)cc3)c2)s1`: the inhibition is 56.1% (active).

In the case of `CSCCC(NC(=O)C1CCC(C)CC1)C(=O)NCc1ccco1` (stereo not given), the inhibition is 10.7%.

Regarding `O=C(CNC(=O)c1ccco1)OCC(=O)c1ccccc1`, the inhibition is -2.5%.
